{"source": "PubChem BioAssay (NCATS)", "note": "Results filed as inconclusive are left out. Active and inactive are the calls of the source. The call rests on the fitted dose curve; in most records, active means well fitted curve in the direction sought with a large enough effect; inconclusive means small, poorly fitted or top-dose-only effect, or another doubt; inactive means no such curve, though single readings can be large or run the other way.", "data": [{"assay": "HepG2 viability counterscreen (readout 1: protease activity) against the NCATS DSHEA and TCM libraries (AID 1794841);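 further: cells exposed to compounds for about 24 h before the protease read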", "conditions": "qHTS concentration series; series mostly up to 27.3 µM", "excerpt": "Assay Development and Screening Technology Laboratory (ADST)\nNational Center for Advancing Translational Sciences (NCATS), Rockville, MD\nNational Institute of Health (NIH), Bethesda, Maryland\nDietary Supplements and Natural Products have minor oversight of their safety and efficacy. We assembled a collection of Dietary Supplements and Natural Products (DSNP) as well as Traditional Chinese Medicinal (TCM) Plant extracts, which were screened against an in vitro panel of assays, including a liver cytochrome p450 enzyme panel, CAR/PXR signaling pathways, and P-gp transporter assays, to assess their activity. This pipeline facilitated the interrogation of Natural Product-Drug Interaction (NaPDI) through prominent metabolizing pathways. In addition, we compared the activity profiles of the DSNP/TCM substances with those of an approved drug collection. Many of the approved drugs have well-annotated mechanisms of action (MOA) while the MOAs for most of the DSNP and TCM samples remain unknown. Based on the premise that compounds with similar activity profiles tend to share similar targets or MOA, we clustered the library activity profiles to identify overlap with the NCATS Pharmaceutical Collection to predict the MOAs of the DSNP/TCM substances. Overall, we highlight four significant bioactivity profiles (measured by p-values) as examples of this prediction. In addition, to assess broad cytotoxicity, we employed screening against a HepG2 cell line.\nTo this end, we profiled both collections for potential CAR and/or PXR activity, employing a previously published 1536-well qHTS assay.\nPROTOCOL TABLE (as described by Inglese J, Shamu CE and Guy RK. 2007)\nSEQUENCE No. (e.g., 1, 2, 3, etc.); PARAMETER (e.g., Cells, Incubation, Reagent, etc.); VALUE; DESCRIPTION.\n1; Cells; 5 uL; HepG2 cells, white solid-bottom tissue treated Greiner plate.\n2; Incubation; 4 hrs; 37C, 95% humidity, 5% CO2.\n3; Compounds; 23 nL; Kalypsis pin tool (Wako USA) equipped with a 1536-well pin head to transfer to the assay plates.\n4; Incubation; 24 hrs; 37C, 95% humidity, 5% CO2.\n5; Reagent; 1 uL; GF-AFC substrate.\n6; Incubation; 30 min; 37C, 95% humidity, 5% CO2.\n7; Read 1; Fluorescence; EnVision plate reader excitation 380 nm, emission 510 nm.\n8; Reagent; 3 uL; CellTiter-Glo (Promega).\n9; Centrifuge; 1000 RPM; 15 seconds.\n10; Incubation; 30 min; room temperature.\n11; Read 2; Luminescence; ViewLux plate reader.\nNOTES (numbers refer to Sequence numbers above)\n1. 5 uL of HepG2 cells at 2 x 10^5 cells/mL (1,000 cells/well) were dispensed into a 1536-well white solid-bottom tissue treated plate (Greiner Bio-One) using a Multidrop Combi dispenser (Thermo Scientific). This assay use both GF-AFC substrate and Cell-Titer Glo (CTG), measuring cellular protease activity and ATP content, respectively.\n2. Plates were incubated at 37C, 95% humidity, and 5% CO2 for ~4 hours to allow for cell attachment.\n3. Compounds were transferred (16 nL) via pintool (Wako Automation), for a final concentration range for most substances of 15.6 nM - 31.3 uM.\n4. Plates were incubated for ~24 hours.\n5. 1 uL addition of GF-AFC substrate (final concentration 25 uM; MP Biomedicals).\n6. Plates were incubated at 37C, 95% humidity, and 5% CO2 for 30 minutes.\n7. After incubation, plates were read for fluorescence intensity (Ex/Em = 380 nm/510 nm) on an EnVision detector (PerkinElmer, Shelton, Connecticut).\n8. Once the detection for fluorescence was completed, plates were dispensed with 3 uL of CellTiter-Glo (Promega, Madison, WI).\n9. Plates were centrifuged for 15 seconds at 1,000 RPM's.\n10. Plates were incubated for 30 minutes at room temperature.\n11. Plates were then read for luminescence intensity on a ViewLux detector.\nInglese J, Shamu CE and Guy RK, Reporting data from high throughput screening of small molecule libraries, Nature Chemical Biology, 2007, 3(8): 438-441. doi.org/10.1038/nchembio0807-438.", "values": [{"smiles": "C=C[C@H]1CN2CCc3c([nH]c4ccccc34)[C@H]2C[C@@H]1/C(=C\\OC)C(=O)OC", "outcome": "inactive"}, {"smiles": "CCCCCCCCCCCCCCCCCCCC(=O)O", "outcome": "inactive"}, {"smiles": "C=CCc1ccc2c(c1)OCO2", "outcome": "inactive"}, {"smiles": "O=S(=O)(O)O", "outcome": "inactive"}, {"smiles": "COc1cc2c(cc1O)C[C@H]1c3c(cc(OC)c(O)c3-2)CCN1C", "outcome": "inactive"}, {"smiles": "COC(=O)C1=CO[C@@H](C)[C@@H]2CN3CC[C@@]4(C(=O)Nc5ccccc54)[C@@H]3CC12", "note": "(stereo partly specified)", "outcome": "inactive"}, {"smiles": "COc1ccc2c(c1O)-c1c(OC)c(OC)cc3c1[C@H](C2)N(C)CC3", "outcome": "inactive"}, {"smiles": "COc1cc2c(cc1O)CC1c3c(cc(O)c(OC)c3-2)CCN1C", "note": "(stereo unspecified)", "outcome": "inactive"}, {"smiles": "C=C(C)[C@@H]1CCC(C)=C[C@H]1c1c(O)cc(CCCCC)cc1O", "outcome": "inactive"}, {"smiles": "CC[C@@H]1CN2CC[C@]3(C(=O)Nc4ccccc43)[C@@H]2C[C@@H]1/C(=C\\OC)C(=O)OC", "outcome": "inactive"}, {"smiles": "C=C[C@H]1CN2CC[C@@]3(C(=O)Nc4ccccc43)[C@@H]2C[C@@H]1/C(=C\\OC)C(=O)OC", "outcome": "inactive"}, {"smiles": "COC1=CC(=O)OC(CCc2ccccc2)C1", "note": "(stereo unspecified)", "outcome": "inactive"}, {"smiles": "COC1=CC(=O)O[C@@H](/C=C/c2ccc3c(c2)OCO3)C1", "outcome": "inactive"}, {"smiles": "COc1cc2c(cc1O)CC1NCCc3cc(OC)c(OC)c-2c31", "note": "(stereo unspecified)", "outcome": "inactive"}, {"smiles": "COC1=C[C@@]23CCN(C)[C@H](Cc4ccc(OC)c(O)c42)C3=CC1=O", "outcome": "inactive"}, {"smiles": "N#CC(O[C@@H]1O[C@H](CO[C@@H]2O[C@H](CO)[C@@H](O)[C@H](O)[C@H]2O)[C@@H](O)[C@H](O)[C@H]1O)c1ccccc1", "note": "(stereo partly specified)", "outcome": "inactive"}]}]}
